Screening data: PubChem BioAssay, National Center for Advancing Translational Sciences (NCATS)
LMNA splice mod: LMNA splicing modulation; HeLa LMNA splicing GFP/RFP minigene ratio, 48 h; Potency, µM (doses to about 46.1 µM), inactives show top-dose ratio change, negative = inhibition, hits mostly inhibitors; actives 0.01% (n = 200,000); AID 1487; active means well fitted inhibition curve with a large enough effect in the signal ratio, with a control signal flat, not every such curve was filed as active; inconclusive means small, poorly fitted or top-dose-only effect, or effect the other way, or a change in a side signal; the % refers to the signal ratio; further: potency means the concentration at half of the fitted maximal effect
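S3 HeLa stable clones carrying a lamin A-EGFP splicing minigene plus DsRed2 were seeded at 600 cells/well in Opti-MEM with 2% FBS, pin-dosed and incubated 48 h at 37°C. Acumen cytometry (488 nm) gave the GFP/RFP total-intensity ratio.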
PNC inhibitor: perinucleolar compartment assembly inhibition. PC3M PTB-GFP, PNC prevalence imaging, 16 h; active compounds read low. activity change (PNC), negative = inhibition, % at 10 µM. AID 2417. actives 3.1% (n = 140,000);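 active means readout at or below -70, meaning at least 70% loss of cells showing the perinucleolar compartment, a nuclear body marking cancer cells; inconclusive means readout between -30 and a set limit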;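 further: plate controls were DMSO wells for no effect and camptothecin positive control wells for full effect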
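Compounds are pinned in duplicate onto adhered PC3M cells stably expressing GFP-tagged PTB and incubated 16 h at 37 C. Cells are then fixed, nuclei stained with Hoechst, and PNC-positive cells counted.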
HPGD block: HPGD (human) dehydrogenase inhibition | P15428 | purified HPGD, NADH fluorescence kinetic, PGE2 substrate | Potency, µM, for inactives: top-dose activity change, negative = inhibition, actives largely listed as inhibitors | actives 4.3% (n = 150,000); further: potency means the concentration at half of the fitted maximal effect
Target sequence (P15428 whole entry, looked up): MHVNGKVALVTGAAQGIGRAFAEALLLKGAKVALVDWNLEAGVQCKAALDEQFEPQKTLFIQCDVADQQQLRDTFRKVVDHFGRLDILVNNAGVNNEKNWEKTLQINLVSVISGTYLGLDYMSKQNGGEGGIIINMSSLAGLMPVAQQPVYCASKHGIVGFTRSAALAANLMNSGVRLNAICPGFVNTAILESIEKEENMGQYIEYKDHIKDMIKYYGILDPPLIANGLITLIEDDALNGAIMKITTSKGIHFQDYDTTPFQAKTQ
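NADH formation kinetics: reaction with 30 uM PGE2 and 1 mM NAD+ (final), 20 nM enzyme, Tris-HCl pH 8 with Tween 20, after 15 min compound preincubation at room temperature. Fluorescence change, last versus first of five reads.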
12-hLO inh: 12-hLO (ALOX12) enzyme inhibition; actives 0.12% (n = 150,000); purified 12-hLO, xylenol orange hydroperoxide absorbance; AID 1452; Potency, µM (highest dose often 57.1 µM), for inactives: at the highest dose activity change, negative = inhibition, usual class: inhibitors; P18054; active means well fitted inhibition curve with a large enough effect; inconclusive means small, poorly fitted or top-dose-only effect; further: potency means the concentration at half of the fitted maximal effect; nearly all actives have a fitted effect of over 55% in size
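Purified human 12hLO (150 nM final) was preincubated with compounds for 15 min at room temperature in 25 mM Hepes pH 7.0, 0.01% Triton X-100, then reacted with 40 uM arachidonic acid for 30 min. Hydroperoxide was detected with ferrous iron/xylenol orange.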
ALDH1A1 inh: blocks purified human ALDH1A1 activity. P00352. Purified ALDH1A1, NADH fluorescence, propionaldehyde substrate. Potency, µM (titrated, usually from 75.3 µM), inactives show at the top dose activity, negative = inhibition, hits mostly inhibitors. actives 7.3% (n = 220,000). AID 1030;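 further: potency means the concentration at half of the fitted maximal effect; plate controls were no enzyme wells and a reference inhibitor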
An asterisk follows results filed as active; ? = inconclusive; · = no result given; [ ] = another dose, or the depositor's remark. Hits are enriched below; roughly 10% of the tested compounds scored in any of these assays. Unless noted, the call rests on the fitted dose curve; in most records, active means well fitted inhibition curve with a large enough effect (not every such curve was filed as active); inconclusive means small, poorly fitted or top-dose-only effect, or another doubt; inactive means no such curve, though single readings can be large or run the other way. Unless noted, on the % scale 0 is the no-effect control and ±100 the full control effect.

SMILES	LMNA splice mod	PNC inhibitor	HPGD block	12-hLO inh	ALDH1A1 inh
COC(=O)C1=C(C(=O)OC)[C@@H]2N(C)c3ccccc3[C@@]23C[C@@H](C(=O)OC)N(S(=O)(=O)c2ccc(C)cc2)C3=N1	2%[9.22 µM]	·	-2%	0%[11.4 µM]	15%[13.5 µM]
Cn1cccc1CC(=O)N/N=C\c1cccs1	9%	9	?	-11%	-9%
Cc1ccc(NC(=S)C2=C(O)c3sccc3N(C)S2(=O)=O)cc1	-2%	29	?	?	7.9µM*
Cc1cccc(OCC(=O)Nc2cccc(C(=O)NCC(C)C)c2)c1	?	12	-13%	0%	14%
Fc1cccc(F)c1/C=N/NC(=S)Nc1cccnc1	?	·	·	·	-2%
O=C(Nc1ccc(OC(=O)c2cccnc2)cc1)c1cccnc1	1%	61	-4%	6%	12%
CC(C)[C@H](NC(=O)OC(C)(C)C)c1nnc(S(=O)(=O)Cc2c(F)cccc2Cl)o1	?	21	5µM*	-8%	0%
CC1CCc2c(sc(N)c2C(N)=O)C1 (configuration not stated)	-10%	8	?	-6%	13µM*
c1ccc(CCc2nc(-c3ccccc3)no2)cc1	-9%	-19	-24%	0%	-1%
O=C(COC(=O)c1ccccc1)NCCC1=CCCCC1	·	·	·	·	-5%
COc1ccc(C(=O)CSC2=C(C#N)C3(CCCCC3)C(C#N)=C(N)N2)cc1	?	5	·	-27%	8.9µM*
Cc1cc(NC(=O)C2CCN(S(=O)(=O)c3ccc4[nH]c(=O)oc4c3)CC2)ccc1Br	-25%[46 µM]	·	·	·	·
COc1ccc(/C=N/N(Cc2ccccc2)c2ccccc2)cc1O	?	·	·	·	-4%
O=C(Cc1cccs1)N/N=C/c1ccco1	-11%	-9	-12%	2%	-3%
COc1ccc(OC)c(-n2cnc3cc(C(=O)O)ccc32)c1	-2%	-5	16µM*	-1%	5%
CC(=O)N1CCC2(CC1)CN(c1ccccc1)C2	·	·	-7%	-6%	16µM*
Cc1ccc(Cn2c(-n3nc(C)cc3C)nc3c2c(=O)[nH]c(=O)n3C)cc1	5%	-19	-8%	-5%	11%
CC(C)c1ccc(CN2CCN(C(=O)CCl)CC2)cc1	·	·	·	·	0.56µM*
Cc1nc2cccnc2n1C1CCN(C(=O)Nc2ccccc2)CC1	4%[46 µM]	·	·	·	·
N#C/C(=C(\O)c1ccco1)c1ccccn1	11%	20	-25%	-27%	25µM*
CNc1nc(-c2ccc3c(c2)CCN3C(=O)c2ccccc2C)cs1	-1%[46 µM]	·	·	·	13µM*
CC(C)OC(=O)CSc1nnc(-c2cnccn2)n1-c1ccc(Cl)cc1	14%	28	-20%	0%	10µM*
COc1cccc(C2C(C#N)=C(N)SC(c3ccccc3)C2[N+](=O)[O-])c1 (configuration not stated)	·	·	·	·	5.6µM*
COc1ccc(C(=O)CCC(=O)Nc2ccc(C)c(Cl)c2)cc1	8%[46 µM]	·	·	·	·
Cc1nnc(NC(=O)c2ccc3ccccc3n2)s1	·	·	·	·	-4%
SMILES	LMNA splice mod	PNC inhibitor	HPGD block	12-hLO inh	ALDH1A1 inh
NC(=O)C1CCN(C2CC(=O)N(c3ccc(F)c(Cl)c3)C2=O)CC1 (configuration not stated)	2%	13	-11%	-4%	25µM*
N#CC1=C(N)N(c2ccc(F)cc2)C2=C(C1c1ccc(O)cc1)S(=O)(=O)CC2 (configuration not stated)	?	·	·	·	11µM*
O=S(=O)(Nc1cc(Sc2cccc3cccnc23)c(O)c2ccccc12)c1ccc(F)cc1	?	-118*	1.3µM*	-8%	28µM*
O=C(C(=S)N1CCOCC1)c1c[nH]c2ccccc12	·	·	·	·	3.2µM*
CCCCn1cc(S(=O)(=O)c2ccc(OC)cc2)c(=O)c2cc(F)c(N3CCOCC3)cc21	-1%[46 µM]	·	·	·	·
COc1ccc(N2CCN(C(=O)CCNS(=O)(=O)c3ccccc3)CC2)cc1	2%[46 µM]	·	·	·	-8%
CC(C)(C)NCc1cc2ccccc2[nH]c1=O	0%	-11	?	-16%	20µM*
